Results as given in PubChem BioAssay (NCATS).
Inconclusive results are not listed. Calls of active or inactive are those of the source. Calls come from the whole dose curve.

test: Primary qHTS to identify inhibitors of SARS-CoV-2 cell entry (AID 1645846); settings: SARS-CoV-2 pseudovirus cell entry assay, luminescence; activity change, negative = inhibition: at 57.1 µM (top of the series) unless noted; series mostly up to 57.1 µM; note: nearly all actives have a fitted effect of over 45% in size
From the text: Assay Provider: Wei Zheng, Ph.D.
National Center for Advancing Translational Sciences, National Institute of Health, Rockville, MD.
SARS-CoV-2 spike protein, within the viral envelope, mediates viral attachment and infection of host cells. The SARS-CoV-2 spike protein specifically binds to the host receptor ACE2 (Angiotensin-converting enzyme 2). This interaction promotes endocytosis of the viral particle, additional events lead to viral-host cell membrane fusion and release of the viral contents, allowing viral replication.
While SARS-CoV-2 requires BSL-3 facilities for live virus work, pseudotyped partices (PP) that incorporate SARS-CoV-2 spike proteins without replication elements could facilitate studies on viral entry mechanisms in a BSL-2 setting. This PP cell entry assay could also enable screening of small molecule compound libraries in BSL-2 setting to identify inhibitors of SARS-CoV-2 cell entry.
PROTOCOL TABLE (format as described by Inglese J, Shamu CE and Guy RK. 2007)
SEQUENCE No. (e.g., 1, 2, 3, etc.); […] (e.g., Cells, Incubation, Reagent, etc.); VALUE and DESCRIPTION.
1. Cells. Seed 1500 HEK293-ACE2 cells (Expi293F with stable expression of human ACE2) in 2 uL/well media (DMEM, 10% FBS, 1x L-glutamine, 1x Pen/Strep, 1 ug/ml puromycin) in white 1536-well assay plates (Greiner #782073).
2. Incubation. Incubate at 37C with 5% CO2 overnight (~16 h).
3. Compounds. Dispense 23 nL/well compounds in DMSO via pin transfer.
4. Incubation. Incubate for 1 hr at 37C 5% CO2.
5. Reagent. Dispense 2 uL/well of SARS-CoV-2-S pseudotyped particles. [a] PPs are produced with murine leukemia virus pseudotyping. [b] SARS-CoV-2-S is Wuhan-Hu-1 sequence (BEI #NR-52420) with C-terminal 19 amino acid truncation.
6. Centrifuge. […]
7. Incubation. Incubate at for 48 hr at 37C 5% CO2
8. Centrifuge. Remove supernatant with gentle centrifugation using a Blue Washer (BlueCat Bio).
9. Reagent. Dispense 4 uL/well of Bright-Glo Luciferase detection reagent (Promega #E2620).
10. Incubation. Incubate for 5 min at room temperature.
11. Detection. Read luminescence signal (Viewlux plate reader, PerkinElmer). Data was normalized with wells containing SARS-CoV-2-S PP as 100%, and wells containing bald PP (no fusion protein) as 0%.
Potency is the fitted concentration of half-maximal effect.

SMILES	Potency	outcome	activity change, negative = inhibition
O=C1CN2Cc3c(ccc(Cl)c3Cl)N=C2N1	inactive		
COC1CCC(C(=O)c2ccc3nc4c(cc3c2)CCCO4)CC1 (stereo not given)	inactive		
C[C@@H]1CN(Cc2ccc(F)cc2)CCN1C(=O)COc1ccc(Cl)cc1NC(N)=O	2.51 µM (active)		
N[C@@H](Cc1ccc(O)c(O)c1)C(=O)O		inactive [at 0.702 µM]	-25.4%
COc1cc(Nc2ncc(F)c(Nc3ccc4c(n3)N(COP(=O)(O)O)C(=O)C(C)(C)O4)n2)cc(OC)c1OC	inactive		
C=CC(=O)N1CCc2ccc(-n3c(=O)ccc4cnc5ccc(-c6cnn(C)c6)cc5c43)cc21	3.55 µM (active)		
CCCCCCCCc1ccc(CCC(N)(CO)CO)cc1	8.91 µM (active)		
CCCc1c(OCCCOc2ccc(OCC(=O)O)cc2)ccc(C(C)=O)c1O			-13.9%
CC1(C)Cc2c(sc(NC(=S)NC(=O)c3ccccc3)c2C(=O)O)CO1	inactive		
COc1cc(C[C@@H](CO)[C@H](CO)Cc2ccc(O)c(OC)c2)ccc1O	inactive		
COc1ccc2c3c1O[C@H]1C[C@@H](O)C=C[C@@]31CCN(C)C2	inactive		
Cc1cccc(Nc2nc(-c3ccncc3)cs2)c1	10 µM (active)		
Cc1cc(CN2CCN(c3c(Br)cnc4nc(-c5ccc(N6CCN(C)CC6)cc5)[nH]c34)CC2)no1	3.16 µM (active)		
CN(C)CCOc1cc(-c2cn[nH]c2)ccc1NC(=O)C1COc2ccccc2O1 (stereo not given)			-42.9%
C[C@@H]1CCO[C@H]2Cn3cc(C(=O)NCc4ccc(F)cc4F)c(=O)c(O)c3C(=O)N12			-84%
CN(CC(=O)N(Cc1ccc(C2CCCCC2)cc1)c1ccc(C(=O)O)c(O)c1)S(=O)(=O)c1c(F)c(F)c(F)c(F)c1F			-15.1%
CCCCCCCCCCCCCCCCCCCCCCO		inactive [at 0.702 µM]	-17.8% [at 27.1 µM]
CC(C)(OCc1nn(Cc2ccccc2)c2ccccc12)C(=O)O	inactive		
COc1ccc(S(=O)(=O)Nc2cccnc2Nc2ccc(O)cc2)cc1	6.31 µM (active)		

SMILES	Potency	outcome	activity change, negative = inhibition
O=c1c(O)c(-c2ccc(O)cc2)oc2cc(O)cc(O)c12	inactive		
Nc1cccc2c1C(=O)N(C1CCC(=O)NC1=O)C2=O (stereo not given)			-12.7%
O=C1c2c(O)cc(O)cc2OC(c2ccc(O)c(O)c2)C1O (stereo not given)			4.53%
Nc1ccn([C@@H]2O[C@H](CO)[C@@H](O)[C@H]2O)c(=O)n1			-8.54%
CCC(C)N(C)C(=O)c1cc2ccccc2c(-c2ccccc2Cl)n1 (stereo not given)			4.18%
CCCCS(=N)(=O)CCC(N)C(=O)O (stereo not given)	inactive		
Cc1c(F)cc(C(=O)NC2CC2)cc1-c1ccc(C(=O)NCC(C)(C)C)cn1			-35.5%
CN1N=C(N)c2cn([C@@H]3O[C@H](COP(=O)(O)O)[C@@H](O)[C@@H]3O)c3ncnc1c23			-94.7%
Cc1ncc(-c2ccnc(Nc3ccc(S(C)(=O)=O)cc3)n2)n1C(C)C			-96.5%
CS(=O)(=O)c1ccc(-c2cnc(N)c(C(=O)Nc3ccccc3)n2)cc1			-1.17%
CN1CCN(Cc2ccc(NC(=O)Nc3ccc(Oc4cc(NC(=O)C5CC5)ncn4)cc3)cc2C(F)(F)F)CC1	1 µM (active)		
O=c1c(-c2ccc(O)cc2)coc2cc(O)ccc12	inactive		
O=C(O)c1nc(=O)[nH]c(=O)[nH]1		inactive [at 0.702 µM]	-18.6% [at 27.1 µM]
O=S(=O)(O)c1ccc2cc(N=Nc3cc(S(=O)(=O)O)c4cccnc4c3O)ccc2c1	inactive		
C[C@H](Cc1ccc(O)c(O)c1)[C@@H](C)Cc1ccc(O)c(O)c1			-10.6%
COc1cc2nccc(Oc3ccc(NC(=O)NC4CC4)c(Cl)c3)c2cc1C(N)=O			-21.3%
COc1cc2ncnc(Nc3cccc(Cl)c3)c2cc1OC			0.792%
NC(=O)Nc1cc(-c2ccc(CN3CCOCC3)cc2)sc1C(N)=O			-10.1%
